Results: PubChem BioAssay AID1259240 (Keith Lab, Institute of Cancer Science, University of …, 2017)
Activity calls are given as the source filed them. Cut-off read from the data, not from the text of the source: active = fold change mostly below about -2 (no sharp cut-off); inactive = mostly above about -1.8.

Assay: TERT promoter activity modulators, primary screen, cell-based, luciferase reporter, human (AID 1259240)
Details: A2780 TERT promoter luciferase reporter, 16 h; at 20 µM, fold versus average of vehicle-only wells
In the case of `CC1CCCN(S(=O)(=O)c2cccc(-c3cn4cccnc4n3)c2)C1` (stereo not given), the fold change is reported as -1.53 (inactive).
For `COc1cc(OC)cc(-c2cc(N3C(=O)Nc4ccccc4N3O)n[nH]2)c1`, the fold change was -1.25 (inactive).
In the case of `Cc1nc2sccn2c1-c1csc(Nc2ccc(O)cc2)n1`, the fold change is reported as -1.8 (inactive).
For `CCN(CC)C(=O)Nc1ccc2snnc2c1`, the fold change was -1.04 (inactive).
For `CCCN1CN=C(Nc2nc(C)c3ccc(C)cc3n2)NC1`, the fold change was -2.8 (active).
In the case of `COc1cccc(CNc2nc3ccccc3n3cnnc23)c1`, the fold change is reported as 1.12 (inactive).
With `Cc1cc(NC(=O)CSc2ncnc3ccccc23)no1` the fold change was 1.35 (inactive).
In the case of `Cc1cc(C)n(-c2nc3ccccc3n3nnnc23)n1`, the fold change is reported as 1.46 (inactive).
For `Cc1nnc2ccc(N3CCC(C)CC3)nn12`, the fold change was 1.03 (inactive).
With `O=C(c1cnc2ccccc2n1)N1CCn2c(nc3ccccc32)C1` the fold change was 1.4 (inactive).
For `Cc1cc(C)cc(N(CC(=O)NCc2cccs2)S(=O)(=O)c2c(C)[nH]c(=O)[nH]c2=O)c1`, the fold change was -2.11 (active).
In the case of `O=C(NCc1ccc(Cl)cc1)c1c[nH]n2c(=O)cc(C3CCNCC3)nc12`, the fold change is reported as -1.87 (inactive).
In the case of `CCC(C(=O)O)N1C(=O)/C(=C/c2ccc(OC)cc2)SC1=S` (stereo not given), the fold change is reported as -2.97 (active).
With `CC1CCCC(NC(=O)CC(C)(C)CC2=NS(=O)(=O)c3ccccc3N2)C1C` (stereo not given) the fold change was 1.01 (inactive).
With `N#Cc1ccc(Cn2c(=O)n(Cc3ccccc3Cl)c(=O)c3cccnc32)cc1` the fold change was -1.11 (inactive).
In the case of `Clc1ccc2c(c1)C1CC(c3ccccc3)=NN1C(c1ccncc1)O2` (stereo not given), the fold change is reported as -1.13 (inactive).
In the case of `Cc1ccc(-c2cc(C(F)F)n3ncc(C(=O)NCc4cccnc4)c3n2)cc1`, the fold change is reported as -1.5 (inactive).
In the case of `CC1=C(C(=O)Nc2ccccc2)C(c2ccccn2)n2nc(CCCO)nc2N1` (stereo not given), the outcome is reported as “inactive”.
With `CC1CCCN(C(=O)c2ccc3c(=O)n4c(nc3c2)CCCCC4)C1` (stereo not given) the fold change was 1.14 (inactive).
For `O=C(NC1CCCC1)c1ccc2nc(N3CCOCC3)sc2c1`, the fold change was -1.15 (inactive).
With `O=C(NCCCN1CCCCC1)C1CCC(CNS(=O)(=O)c2cccc3nsnc23)CC1` (stereo not given) the fold change was -1.15 (inactive).
In the case of `O=C(Nc1cccc(C(F)(F)F)c1)Nc1ccc2snnc2c1`, the fold change is reported as -1.55 (inactive).
For `C=CCNC(=O)c1onc(C)c1Cl`, the fold change was 1.22 (inactive).
For `COc1ccc(S(=O)(=O)n2nc(-c3ccc(OC)cc3OC)cc2N)cc1`, the fold change was 1.19 (inactive).
In the case of `O=C(NCCN1CCCCCC1)C1CCC(CNS(=O)(=O)c2cccc3nsnc23)CC1` (stereo not given), the fold change is reported as -1.56 (inactive).
In the case of `CC1=CC(=O)OC1Cc1ccc2ccccc2n1` (stereo not given), the fold change is reported as -1.06 (inactive).
For `CC(C)(C)c1ccc(OCc2nc(-c3ccncc3)no2)c(Br)c1`, the fold change was -1.23 (inactive).
In the case of `COc1cc(NC(=O)Nc2ccc3snnc3c2)cc(OC)c1OC`, the fold change is reported as -1.49 (inactive).
With `C=CCn1c(SCC(=O)N2CCCCC2)nc2sc3c(c2c1=O)CCC3` the fold change was -1.53 (inactive).
With `CCOC(=O)/C(=N\OC)c1cn2cc(Br)ccc2n1` the fold change was 1.2 (inactive).
With `CCOC(=O)CNC(=O)CSc1nc(C)nc2c1c(=O)n(C)c(=O)n2C` the fold change was 1.49 (inactive).
For `Cc1ccc(N2C(=O)c3n[nH]c(C)c3C2c2cccs2)cc1` (stereo not given), the fold change was 1.21 (inactive).
For `N=C1/C(=C/c2ccc(SCc3ccco3)o2)C(=O)N=C2SC=C(c3ccccc3)N12`, the fold change was -1.25 (inactive).
In the case of `COc1cc(-c2nc3s/c(=C\c4cccs4)c(=O)n3n2)cc(OC)c1OC`, the fold change is reported as 1.19 (inactive).
For `COc1ccc(-c2n[nH]c3c2C(c2ccc(Cl)cc2)NC3=O)cc1` (stereo not given), the fold change was -3 (active).
In the case of `COc1ccc2cc3c(N)nn(C(=O)CCS(=O)(=O)c4ccccc4)c3nc2c1`, the fold change is reported as -1.33 (inactive).
In the case of `O=C(NCCc1c[nH]c2ccccc12)C1CCN(c2ccc(N3CCOCC3)nn2)CC1`, the fold change is reported as -1.29 (inactive).
With `COc1ccccc1-c1cc(N)n(S(=O)(=O)c2ccc([N+](=O)[O-])cc2)n1` the fold change was -1.09 (inactive).
In the case of `O=C(O)CCC(=O)N1CCc2cc(S(=O)(=O)N3CCc4ccccc4C3)ccc21`, the fold change is reported as 1.93 (inactive).
With `Cc1ccc(-n2c(C)cc(/C=C3/SC(=S)N(CC(=O)O)C3=O)c2C)cc1` the fold change was -5.22 (active).
